This is an account of results in paper PMC5540273 (PLoS ONE, 2017).

Among the test systems are BRSK1; BRSK2; BTK; BUB1; CAMK1B; CAMK1D; CAMK1G; CAMK1; CAMK2A; CAMK2B; CAMK2D; CAMK2G; CAMK4; CAMKK1; CAMKK2; CASK; CDC2L2.
Holding throughout (conditions): concentration: 1 μM, replicates: in singlicate; n = 1
In another assay the test system is T1, CDC2L1.
T1 construct: gene CDK11B

In the next assay the test system is T2, CDC2L5.
T2 construct: gene CDK13

The next assay relates to T3, CDK11.
T3 construct: gene CDK19
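Also: KINOMEscan kinase panel screen.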

On to `Nc1nc(-c2ccc3c(N)n[nH]c3c2)cc(N2CCC[C@@H](C(=O)Nc3ccccc3)C2)n1.O=C(O)C(F)(F)F.O=C(O)C(F)(F)F` [GSK2288359], for which the “%Inh” value in the assay on BRSK1 is 0%; in the assay on BRSK2 it was 0%; with BTK, 0%; in the assay on BUB1 it was 0%; with CAMK1B, 26%; with CAMK1D it was 11%. For the same compound, the “%Inh” value is on record as 0% with CAMK1G; 5% in the assay with CAMK1; 0% in the assay with CAMK2A; 0% with CAMK2B; 0% with CAMK2D; 22% in the assay on CAMK2G. Besides, the “%Inh” value in the assay on CAMK4 is reported as 0%; with CAMKK1, 11%; in the assay on CAMKK2 it was 16%; in the assay on CASK it was 5%; in the assay with CDC2L1, 0%; with CDC2L2, 19%. Also, the “%Inh” value with CDC2L5 and with CDK11 was 0% each time.

With `CNc1nccc(-c2c(-c3ccc(F)cc3)ncn2CCCN2CCOCC2)n1` [SB-222516], the “%Inh” value in the assay on BRSK1 is 0%; with BRSK2, 3%; with BTK, 0%; with BUB1, 0%; with CAMK1B, 0%; in the assay with CAMK1D it was 0%. Also, the “%Inh” value in the assay on CAMK1G is reported as 0%; with CAMK1, 0%; with CAMK2A it was 8%; in the assay with CAMK2B, 16%; in the assay with CAMK2D, 11%; in the assay on CAMK2G, 16%. Also, the “%Inh” value was 27% in the assay on CAMK4; 8% in the assay with CAMKK1; 14% in the assay on CAMKK2; 1% in the assay with CASK; 0% in the assay with CDC2L1; 0% in the assay with CDC2L2. Further, the results for the “%Inh” value with CDC2L5 and with CDK11 were 22% and 13%, respectively.

Consider `FC(F)(F)c1cc(Nc2nccc(-c3c(-c4ccc(Cl)cc4)nn4ncccc34)n2)ccc1Cl` [GW829351], for which the “%Inh” value with BRSK1 was 0%; in the assay with BRSK2 it was 0%; with BTK, 0%; with BUB1, 19%; with CAMK1B it was 0%; in the assay on CAMK1D, 0%. For the same compound, the “%Inh” value was determined as 0% in the assay on CAMK1G; 0% in the assay with CAMK1; 30% in the assay on CAMK2A; 27% in the assay on CAMK2B; 0% with CAMK2D; 0% with CAMK2G. In addition, the “%Inh” value in the assay with CAMK4 amounted to 0%; with CAMKK1 it was 2%; with CAMKK2, 0%; with CASK, 11%; with CDC2L1, 0%; in the assay with CDC2L2, 0%. In addition, the “%Inh” value in the assay with CDC2L5 and with CDK11 was 0% throughout.

With `Nc1nc(-c2ccccn2)c(-c2ccnc3ccccc23)s1` [GW548057], the “%Inh” value in the assay on BRSK1 is reported as 0%; in the assay on BRSK2, 0%; with BTK, 8%; in the assay on BUB1, 39%; with CAMK1B, 33%; with CAMK1D it was 8%. Further, the “%Inh” value in the assay with CAMK1G was 0%; in the assay on CAMK1, 4%; in the assay with CAMK2A it was 1%; with CAMK2B, 0%; with CAMK2D, 6%; in the assay on CAMK2G, 20%. Further, the “%Inh” value with CAMK4 came to 0%; with CAMKK1 it was 13%; in the assay on CAMKK2 it was 21%; in the assay on CASK, 26%; in the assay with CDC2L1, 0%; in the assay on CDC2L2, 11%. Moreover, the “%Inh” value stood at 0% in the assay with CDC2L5 and 10% in the assay on CDK11.

`Cl.Cn1ccc(-c2cccc(Nc3ccnc4cc(-c5nccs5)ccc34)c2)n1` [GW525701]: the “%Inh” value in the assay on BRSK1 is listed as 0%; with BRSK2, 38%; in the assay with BTK it was 0%; in the assay on BUB1, 62%; in the assay with CAMK1B, 3%; in the assay on CAMK1D it was 3%. Besides, the “%Inh” value came out at 38% with CAMK1G; 0% in the assay with CAMK1; 0% in the assay with CAMK2A; 0% in the assay with CAMK2B; 26% with CAMK2D; 21% with CAMK2G. The “%Inh” value came out at 0% with CAMK4; 25% in the assay with CAMKK1; 20% in the assay with CAMKK2; 2% in the assay on CASK; 0% in the assay with CDC2L1; 0% with CDC2L2. For the same compound, the “%Inh” value is 0% with CDC2L5 and 3% with CDK11.

On to `O=c1cc(N2CCOCC2)nc2n(Cc3cccc(Cl)c3)ccn12` [GSK2296823], for which the “%Inh” value with BRSK1 is 25%; in the assay on BRSK2 it was 0%; in the assay on BTK, 0%; in the assay with BUB1, 18%; in the assay with CAMK1B, 22%; in the assay on CAMK1D, 22%. For the same compound, the “%Inh” value is 0% in the assay with CAMK1G; 0% in the assay on CAMK1; 0% in the assay on CAMK2A; 0% in the assay on CAMK2B; 0% in the assay with CAMK2D; 3% with CAMK2G. Besides, the “%Inh” value in the assay with CAMK4 is 0%; in the assay on CAMKK1, 17%; in the assay on CAMKK2, 0%; in the assay on CASK, 3%; with CDC2L1, 0%; in the assay on CDC2L2 it was 6%. For the same compound, the “%Inh” value with CDC2L5 and in the assay with CDK11 was 0% throughout.

`COc1ccc(NC(=O)Nc2ccc(C)c(-c3ccc(C(=O)Nc4ccncc4)cc3)c2)cc1` [GSK1398475]: the “%Inh” value with BRSK1 worked out at 0%; in the assay on BRSK2 it was 0%; with BTK, 0%; in the assay with BUB1, 28%; with CAMK1B, 1%; in the assay on CAMK1D, 3%. Also, the “%Inh” value amounted to 0% with CAMK1G; 4% with CAMK1; 0% in the assay on CAMK2A; 0% with CAMK2B; 0% in the assay with CAMK2D; 22% in the assay with CAMK2G. Moreover, the “%Inh” value in the assay on CAMK4 is recorded as 0%; with CAMKK1, 3%; with CAMKK2 it was 20%; in the assay with CASK it was 0%; in the assay with CDC2L1, 0%; with CDC2L2 it was 34%. Further, the figures for the “%Inh” value with CDC2L5 and with CDK11 were 0% and 4%, respectively.

With `Cc1cc(N2CCC(NS(=O)(=O)c3ccc(F)cc3)CC2)nc(Nc2cccc(C#N)c2)n1.O=C(O)C(F)(F)F` [GSK1653537], the “%Inh” value in the assay on BRSK1 is 7%; in the assay on BRSK2, 0%; in the assay with BTK it was 0%; in the assay with BUB1 it was 0%; in the assay on CAMK1B, 0%; in the assay with CAMK1D, 8%. For the same compound, the “%Inh” value stood at 0% with CAMK1G; 16% with CAMK1; 0% in the assay on CAMK2A; 0% with CAMK2B; 3% in the assay with CAMK2D; 1% in the assay with CAMK2G. Moreover, the “%Inh” value with CAMK4 was determined as 0%; with CAMKK1, 5%; in the assay on CAMKK2, 0%; in the assay with CASK, 0%; in the assay with CDC2L1, 0%; in the assay with CDC2L2, 0%. Besides, the “%Inh” value in the assay with CDC2L5 and in the assay with CDK11 was 0% throughout.

`Nc1nc(-c2ccc3c(N)n[nH]c3c2)cc(N2CCCCC2)n1` [GSK2228768]: the “%Inh” value was found to be 5% in the assay with BRSK1; 0% in the assay on BRSK2; 0% with BTK; 21% with BUB1; 8% in the assay on CAMK1B; 5% in the assay with CAMK1D. Also, the “%Inh” value turned out to be 0% in the assay on CAMK1G; 13% in the assay with CAMK1; 0% in the assay with CAMK2A; 0% with CAMK2B; 0% in the assay on CAMK2D; 25% in the assay with CAMK2G. Moreover, the “%Inh” value in the assay on CAMK4 came out at 0%; in the assay on CAMKK1 it was 0%; with CAMKK2 it was 6%; in the assay on CASK, 15%; in the assay on CDC2L1, 0%; in the assay on CDC2L2, 0%. The “%Inh” value in the assay on CDC2L5 and with CDK11 was 0% each time.
